Laboratory results published in the supplement of paper PMC3545927.
The other results are listed elsewhere or left out. How many sequences the whole screen found active is unknown.

Biological target: furin, P09958
Assay: furin cleavage Z-score vs untreated control; higher = more cleavage, active = 3.5 or more, inactive = 1 or less, 8 variable residues between constant flanks
Method in brief: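 Cleavage by purified furin was measured on 8-mer peptides fused to a cDNA oligonucleotide and held on magnetic beads by their N-terminus. Reactions (0.01 ml, 1:10 enzyme:substrate) ran 7.5, 15 or 30 min in 50 mM HEPES pH 7.5 with CaCl2 and NaCl. Released DNA was adapter-tagged by PCR and sequenced, with read counts giving abundance. Log counts versus furin-free reactions were lowess-adjusted and scaled by median absolute deviation to give the cleavage Z-score.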

furin, P09958, sequence (P09958 whole entry): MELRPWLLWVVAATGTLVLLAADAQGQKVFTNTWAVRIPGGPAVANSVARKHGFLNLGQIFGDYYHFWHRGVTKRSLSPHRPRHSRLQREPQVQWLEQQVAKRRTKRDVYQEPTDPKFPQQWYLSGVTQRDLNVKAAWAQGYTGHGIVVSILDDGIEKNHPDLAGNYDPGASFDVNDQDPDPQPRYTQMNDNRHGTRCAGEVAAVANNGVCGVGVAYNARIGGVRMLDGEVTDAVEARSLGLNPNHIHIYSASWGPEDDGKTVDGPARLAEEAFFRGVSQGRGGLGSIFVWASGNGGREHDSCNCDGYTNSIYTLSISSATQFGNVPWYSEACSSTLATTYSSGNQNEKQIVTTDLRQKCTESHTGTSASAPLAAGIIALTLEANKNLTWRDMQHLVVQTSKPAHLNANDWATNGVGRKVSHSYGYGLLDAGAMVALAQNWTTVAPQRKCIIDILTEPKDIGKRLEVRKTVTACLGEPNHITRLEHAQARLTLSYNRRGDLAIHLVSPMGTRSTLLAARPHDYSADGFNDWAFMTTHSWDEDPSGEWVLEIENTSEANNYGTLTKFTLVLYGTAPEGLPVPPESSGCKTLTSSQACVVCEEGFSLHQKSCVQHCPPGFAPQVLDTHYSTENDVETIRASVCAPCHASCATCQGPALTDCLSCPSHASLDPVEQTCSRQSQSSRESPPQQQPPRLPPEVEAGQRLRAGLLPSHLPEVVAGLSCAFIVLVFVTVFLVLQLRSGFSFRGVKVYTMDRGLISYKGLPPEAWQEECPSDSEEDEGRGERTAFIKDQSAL

Sequence | furin cleavage Z-score (7.5 min) | furin cleavage Z-score (15 min) | furin cleavage Z-score (30 min)
CAVTSPLTTSAGNASASA [HC1059] | -0.539 (inactive) | -0.0107 (inactive) | -0.218 (inactive)
CAEVVTSTEVAGNASASA [HC2232] | -0.0344 (inactive) | 0.123 (inactive) | -0.271 (inactive)
CALPCSFTTLAGNASASA [HC498] | 0.311 (inactive) | 0.0716 (inactive) | 0.261 (inactive)
CAETTTPCSGAGNASASA [HC1978] | 0.473 (inactive) | 0.124 (inactive) | -0.446 (inactive)
CAGHRMAWDMAGNASASA [HC318] | -0.464 (inactive) | -0.574 (inactive) | -0.169 (inactive)
CATGLTHIDAAGNASASA [HC942] | -0.972 (inactive) | -0.954 (inactive) | 0.105 (inactive)
CAERPCHRPSAGNASASA [HC2333] | 1.21 | -1.94 (inactive) | 1.34
CAWICEVLSDAGNASASA [HC1152] | 0.155 (inactive) | 0.346 (inactive) | 0.769 (inactive)
CARRHIDLLVAGNASASA [HC290] | 1.11 | 0.566 (inactive) | 1.2
CAEVFTSTWVAGNASASA [HC2187] | 0.575 (inactive) | -0.109 (inactive) | -0.829 (inactive)
CAYIERSPRSAGNASASA [FS-520] | 1.05 | 2.95 | 3.61 (active)
CADKSRSPRSAGNASASA [FS-409] | 6.8 (active) | 6.47 (active) | 6.46 (active)
CAGSQLPCEPAGNASASA [HC1239] | -0.324 (inactive) | -2.36 (inactive) | 0.573 (inactive)
CANWAVRTKLAGNASASA [HC1634] | 1.9 | 0.613 (inactive) | -0.705 (inactive)
CAQHLPYIEQAGNASASA [HC1017] | -0.597 (inactive) | -0.486 (inactive) | -0.755 (inactive)
CAREKRRSADAGNASASA [FS-2915] | 2.47 | 1.11 | 0.11 (inactive)
CAREKRAKIKAGNASASA [FS-2207] | -1.38 (inactive) | 0.0659 (inactive) | 0.59 (inactive)
CARERRGREQAGNASASA [FS-1697] | 0.641 (inactive) | 1.84 | 1.15
CAREARVVSDAGNASASA [FS-2908] | -1.38 (inactive) | -0.98 (inactive) | -0.486 (inactive)
CAREKRGGETAGNASASA [FS-2134] | -0.448 (inactive) | 0.845 (inactive) | 1.95
CARAPRSSSQAGNASASA [FS-3147] | 1.17 | 1.52 | 0.934 (inactive)

Sequence | furin cleavage Z-score (7.5 min) | furin cleavage Z-score (15 min) | furin cleavage Z-score (30 min)
CAREKRSISDAGNASASA [FS-1889] | 9.34 (active) | 11.3 (active) | 8.9 (active)
CAREKKSNSPAGNASASA [FS-2006] | -0.648 (inactive) | -0.595 (inactive) | -1.15 (inactive)
CARFARMIEQAGNASASA [FS-2257] | 1.16 | 3.39 | 3.53 (active)
CAREKRAAEQAGNASASA [FS-1850] | 7.93 (active) | 9.37 (active) | 8.96 (active)
CAREKRSNSQAGNASASA [FS-2008] | 6.55 (active) | 8.6 (active) | 7.52 (active)
CAVPCCSMSYAGNASASA [HC2019] | -0.257 (inactive) | 0.638 (inactive) | 1.91
CAEQTTPCSGAGNASASA [HC1982] | -1.3 (inactive) | -0.293 (inactive) | 0.257 (inactive)
CASPLLLTTTAGNASASA [HC492] | -0.516 (inactive) | -0.474 (inactive) | -1.67 (inactive)
CAESVVCCSMAGNASASA [HC2137] | -0.35 (inactive) | -0.242 (inactive) | -0.275 (inactive)
CAEEEVPCHRAGNASASA [HC2452] | -0.0801 (inactive) | -0.749 (inactive) | -0.159 (inactive)
CADAVILLMCAGNASASA [HC596] | -0.491 (inactive) | 1.35 | 0.744 (inactive)
CAREKRLLYSAGNASASA [FS-3218] | -0.25 (inactive) | 0.302 (inactive) | -0.105 (inactive)
CAREKRSEYSAGNASASA [FS-1852] | 3.09 | 3.81 (active) | 3.2
CARGPRGKGKAGNASASA [FS-1893] | -0.459 (inactive) | -0.333 (inactive) | -2.1 (inactive)
CAIEFRHKRKAGNASASA [FS-1535] | -1.35 (inactive) | 1.39 | 3.89 (active)
CALLCRHKRKAGNASASA [FS-1359] | 7.93 (active) | 9.24 (active) | 8.25 (active)
CATIMAKNEVAGNASASA [HC1439] | 1.57 | 1.43 | 0.513 (inactive)
CAKFHRNRRVAGNASASA [FS-38] | 1.89 | 4.04 (active) | 2.3
CAEVVASTWVAGNASASA [HC121] | 1.23 | 1.63 | -0.233 (inactive)
CAMGGNITRVAGNASASA [HC1279] | -0.69 (inactive) | 2.32 | 0.434 (inactive)
CAYGGRNRRVAGNASASA [FS-151] | 2 | 3.67 (active) | 4.5 (active)
